In PubChem BioAssay:
Active and inactive are the calls of the source. Unless noted, how the calls were made is not given here.

Key:
[1] = system: Wnt5a (protein binding on small-molecule microarray); experiment: small molecules binding Wnt5a protein – biophysical, small-molecule microarray, 635/667 nm fluorescence, primary screen (AID 1142); conditions: 635 nm fluorescence, higher = more signal;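 further: fluorescence read at 667 nm with signal to noise per printed feature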
[2] = ATP-based viability of Huh7 replicon cells – cell-based, CellTiter-Glo luminescence, basal, 48 h, cytotoxicity control for HCV replication inhibitor project, primary screen (AID 1143); conditions: higher = more signal, called active from +8 up or from −8 down;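 further: Huh7 hepatoma cells carrying a hepatitis C replication reporter with no stimulus; test concentration not given here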
[3] = Pseudomonas biofilm growth suppression – PAO1 strain, BacTiter-Glo luminescence, LB-PBS, primary screen (AID 1144); conditions: P. aeruginosa PAO1 biofilm, 12 h, higher = more signal
[4] = basal CRE-LacZ reporter activity in PC12 – cell-based, unstimulated, primary screen (AID 1145); conditions: no forskolin, luminescence, 4.5 h, higher = more signal, called active from +8 up or from −8 down
[5] = forskolin-driven CRE-LacZ activity in PC12 – cell-based, CRE-LacZ reporter, forskolin-stimulated, primary screen (AID 1146); conditions: luminescence, 4.5 h, higher = more signal, called active from +8 up or from −8 down;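 further: PC12 cells with 6xCRE LacZ reporter stimulated by forskolin 10 µM; beta-galactosidase reporter signal reflecting CREB driven transcription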
[6] = biological target: Streptavidin (Streptomyces avidinii) (UniProt P22629); experiment: compounds binding control protein streptavidin – biophysical, small-molecule microarray, 635/667 nm fluorescence, artefact control for SMM compound annotation, primary screen (AID 1147); conditions: higher = more signal;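 further: signal reflects streptavidin binding to arrayed compounds as a control protein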
Sequence of Streptavidin (Streptomyces avidinii) (P22629 whole entry, looked up): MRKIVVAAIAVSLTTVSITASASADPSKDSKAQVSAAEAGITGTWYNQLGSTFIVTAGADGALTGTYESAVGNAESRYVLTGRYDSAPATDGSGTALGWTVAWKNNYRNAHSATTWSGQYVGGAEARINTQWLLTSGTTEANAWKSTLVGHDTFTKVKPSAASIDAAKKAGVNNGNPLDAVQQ

[7] = probe aInhba binding on compound microarray – biochemical, small-molecule microarray, 635/667 nm fluorescence, primary screen (AID 1148); conditions: higher = more signal;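 further: score merges 667nm spot fluorescence with signal-to-noise for antibody binding to printed compounds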
Torsin-1A (Homo sapiens) [8] = biological target: Torsin-1A (Homo sapiens) (UniProt O14656); experiment: TOR1A wild-type binding on microarray – cell lysate, small-molecule microarray, lysate, 635/667 nm, primary screen (AID 1149); conditions: COS7 hTOR1A-WT lysate, 635 nm fluorescence, higher = more signal
Sequence of Torsin-1A (Homo sapiens) (O14656 whole entry, looked up): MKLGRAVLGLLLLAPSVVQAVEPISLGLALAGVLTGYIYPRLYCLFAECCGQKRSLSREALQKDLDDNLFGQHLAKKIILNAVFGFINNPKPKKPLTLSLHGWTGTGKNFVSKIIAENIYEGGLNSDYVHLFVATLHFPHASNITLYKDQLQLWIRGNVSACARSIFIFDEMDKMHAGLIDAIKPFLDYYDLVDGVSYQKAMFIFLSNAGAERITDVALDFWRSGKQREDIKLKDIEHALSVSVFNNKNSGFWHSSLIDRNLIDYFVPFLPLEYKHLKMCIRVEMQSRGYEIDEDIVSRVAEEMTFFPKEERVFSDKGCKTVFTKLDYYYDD

Torsin-1A (Homo sapiens) [9] = biological target: Torsin-1A (Homo sapiens) (UniProt O14656); experiment: torsin A mutant lysate binding on microarrays – cell lysate, small-molecule microarray, COS7 lysate, 635/667 nm fluorescence, primary screen (AID 1150); conditions: COS7 hTOR1A mutant lysate, 635 nm fluorescence, higher = more signal;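 further: score pools 667 nm emission and signal to noise measuring lysate protein binding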
[10] = system: Sonic hedgehog protein (Shh); experiment: Sonic hedgehog microarray binding compounds – biochemical, small-molecule microarray, 635/667 nm fluorescence, primary screen (AID 1151); conditions: 635 nm fluorescence, higher = more signal;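 further: Shh protein binding to compounds spotted on small-molecule microarray slides; score combines spot fluorescence intensity with signal-to-noise across triplicate slides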
[11] = optical density shifts of acrAB sulA E. coli – strain DRC41, OD650, 48 h, E. coli filamentation inducer project, primary screen (AID 1152); conditions: higher = more signal, called active from +8 up or from −8 down;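 further: E. coli MC1000 strain DRC41 lacking acrAB efflux pump and sulA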
[12] = probe aLefty1 binding on compound microarray – biochemical, small-molecule microarray, 635/667 nm fluorescence, primary screen (AID 1153); conditions: higher = more signal;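 further: score merges spot fluorescence with signal-to-noise ratio from the scanned slide images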
[13] = plasmodial surface anion channel blockers, osmotic lysis – cell-based, P. falciparum Indochina, OD700, 1 h, primary screen (AID 1154); conditions: P. falciparum Indochina infected RBC osmotic lysis, higher = more signal, called active from +8 up or from −8 down
[14] = plasmodial surface anion channel blockers, osmotic lysis – cell-based, P. falciparum Indochina, OD700, 2 h, primary screen (AID 1155);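 further: lysis reports solute entry through the parasite surface anion channel PSAC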; conditions: P. falciparum Indochina infected erythrocytes, higher = more signal, called active from +8 up or from −8 down
[15] = changes in parasitized red cell lysis, either direction – P. falciparum Indochina, OD700, 3 h, PSAC antagonist project, primary screen (AID 1156); conditions: P. falciparum-infected erythrocytes, osmotic lysis, higher = more signal, called active from +8 up or from −8 down
[16] = plasmodial surface anion channel blockers, osmotic lysis – cell-based, P. falciparum Indochina, OD700, 18 h, primary screen (AID 1157); conditions: P. falciparum Indochina infected erythrocytes, osmotic lysis OD700, 18 h; higher = more signal, called active from +8 up or from −8 down
[17] = S6 kinase pathway phospho-S6 level changes – cell-based, A549, cytoblot, luminescence, serum-stimulated, primary screen (AID 1158); conditions: 5 h, higher = more signal;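 further: serum-stimulated A549 lung adenocarcinoma cells; signal is phosphorylated S6 detected by cytoblot immunostaining with HRP secondary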
[18] = biological target: NADPH oxidase 2 (Homo sapiens) (UniProt P04839); experiment: compounds shifting NOX2 Amplex Red fluorescence – cell-based, HEK293-NOX2, PMA-stimulated, NOX inhibitor project, primary screen (AID 1159); conditions: 45 min, higher = more signal, called active from +8 up or from −8 down; further: test concentration not given here
Sequence of NADPH oxidase 2 (Homo sapiens) (P04839 whole entry, looked up): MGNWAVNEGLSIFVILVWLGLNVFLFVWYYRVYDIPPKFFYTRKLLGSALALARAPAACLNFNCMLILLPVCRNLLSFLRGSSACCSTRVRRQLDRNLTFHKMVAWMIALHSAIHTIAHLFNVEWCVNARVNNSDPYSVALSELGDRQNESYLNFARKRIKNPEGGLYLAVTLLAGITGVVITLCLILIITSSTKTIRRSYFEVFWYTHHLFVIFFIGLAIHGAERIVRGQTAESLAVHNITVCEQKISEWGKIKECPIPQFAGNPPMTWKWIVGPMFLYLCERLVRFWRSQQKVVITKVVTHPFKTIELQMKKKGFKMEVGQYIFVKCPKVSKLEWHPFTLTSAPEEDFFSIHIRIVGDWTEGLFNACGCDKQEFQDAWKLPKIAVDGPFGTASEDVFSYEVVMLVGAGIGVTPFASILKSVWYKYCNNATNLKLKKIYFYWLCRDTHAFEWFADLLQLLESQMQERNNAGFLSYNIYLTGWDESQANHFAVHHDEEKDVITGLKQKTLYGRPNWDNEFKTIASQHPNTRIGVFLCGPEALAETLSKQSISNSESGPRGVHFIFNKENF

[19] = biological target: NADPH oxidase 4 (Homo sapiens) (UniProt Q9NPH5); experiment: compounds shifting NOX4 Amplex Red fluorescence – cell-based, HEK293-NOX4, tetracycline-induced, NOX inhibitor project, primary screen (AID 1160); conditions: HEK293-NOX4, Amplex Red H2O2 fluorescence, 45 min; higher = more signal, called active from +8 up or from −8 down
Sequence of NADPH oxidase 4 (Homo sapiens) (Q9NPH5 whole entry, looked up): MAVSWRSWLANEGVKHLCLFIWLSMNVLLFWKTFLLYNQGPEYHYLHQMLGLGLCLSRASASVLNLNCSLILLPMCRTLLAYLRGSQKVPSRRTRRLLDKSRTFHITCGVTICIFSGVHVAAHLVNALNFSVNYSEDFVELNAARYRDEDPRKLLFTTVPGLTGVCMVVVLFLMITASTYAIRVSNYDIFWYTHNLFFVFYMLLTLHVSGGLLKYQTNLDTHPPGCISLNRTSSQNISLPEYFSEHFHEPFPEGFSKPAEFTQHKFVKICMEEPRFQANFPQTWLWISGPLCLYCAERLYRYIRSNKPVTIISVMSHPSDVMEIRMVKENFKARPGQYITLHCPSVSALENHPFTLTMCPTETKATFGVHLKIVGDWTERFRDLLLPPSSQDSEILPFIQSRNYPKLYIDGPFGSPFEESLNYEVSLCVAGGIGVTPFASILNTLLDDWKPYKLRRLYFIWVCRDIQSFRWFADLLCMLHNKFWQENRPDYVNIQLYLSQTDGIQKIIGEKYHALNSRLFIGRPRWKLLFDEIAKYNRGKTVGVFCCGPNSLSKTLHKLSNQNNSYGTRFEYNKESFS

[20] = biological target: NADPH oxidase 5 (Homo sapiens) (UniProt Q96PH1); experiment: compounds shifting NOX5 Amplex Red fluorescence – cell-based, HEK293-NOX5, NOX inhibitor project, primary screen (AID 1161); conditions: HEK293-NOX5, ionomycin, 45 min, higher = more signal
Sequence of NADPH oxidase 5 (Homo sapiens) (Q96PH1 whole entry, looked up): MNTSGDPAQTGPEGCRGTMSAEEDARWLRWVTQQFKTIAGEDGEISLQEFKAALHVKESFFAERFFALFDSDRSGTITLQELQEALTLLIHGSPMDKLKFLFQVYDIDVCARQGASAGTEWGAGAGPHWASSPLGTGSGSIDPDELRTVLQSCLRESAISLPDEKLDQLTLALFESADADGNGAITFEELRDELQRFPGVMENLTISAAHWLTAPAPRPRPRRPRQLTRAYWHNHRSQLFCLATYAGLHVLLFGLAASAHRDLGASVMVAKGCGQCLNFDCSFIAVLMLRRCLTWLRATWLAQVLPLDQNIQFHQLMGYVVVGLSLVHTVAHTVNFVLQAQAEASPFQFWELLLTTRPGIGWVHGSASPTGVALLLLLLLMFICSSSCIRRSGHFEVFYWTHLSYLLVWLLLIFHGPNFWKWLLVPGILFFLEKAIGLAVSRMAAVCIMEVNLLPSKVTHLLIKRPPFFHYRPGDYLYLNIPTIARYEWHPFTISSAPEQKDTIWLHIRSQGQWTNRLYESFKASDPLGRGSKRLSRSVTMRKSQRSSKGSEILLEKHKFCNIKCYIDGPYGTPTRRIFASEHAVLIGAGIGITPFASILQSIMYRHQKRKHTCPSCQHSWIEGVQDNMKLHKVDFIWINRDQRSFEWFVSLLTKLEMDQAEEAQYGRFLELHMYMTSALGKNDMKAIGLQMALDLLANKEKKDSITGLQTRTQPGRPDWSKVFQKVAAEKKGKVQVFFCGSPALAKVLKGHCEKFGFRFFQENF

| SMILES | composite z-score [1] | z-score [2] | z-score [3] | z-score [4] | z-score [5] | composite z-score [6] | composite z-score [7] | composite z-score (Torsin-1A (Homo sapiens) [8]) | composite z-score (Torsin-1A (Homo sapiens) [9]) | composite z-score [10] | z-score [11] | composite z-score [12] | z-score [13] | z-score [14] | z-score [15] | z-score [16] | z-score [17] | z-score [18] | z-score [19] | z-score [20] |
| --- | --- | --- | --- | --- | --- | --- | --- | --- | --- | --- | --- | --- | --- | --- | --- | --- | --- | --- | --- | --- |
| COc1ccc(C(=O)Nc2ccc(CN3C(=O)[C@]4(O[C@H](CCn5cc(CCO)nn5)[C@@H]([Si](C)(C)c5ccc(OC)cc5)[C@@H]4C)c4ccccc43)cc2)cc1 | 0.278 | -7.86 (inactive) | -0.637 (inactive) | 3.37 (inactive) | -1.8 (inactive) | 0.863 | 0.279 | 0.421 | 0.638 | 1.99 | 0.173 (inactive) | 0.0253 | 9.37 (active) | 2.64 (inactive) | 1.68 (inactive) | 1.67 (inactive) | -0.196 | 0.844 (inactive) | 0.392 (inactive) | 3.29 |
| [N-]=[N+]=NCc1ccccc1[C@H]1OC(c2ccc(OCCCO)cc2)=N[C@@]1(Cc1ccccc1N=[N+]=[N-])C(=O)NCc1ccccc1 | 0.928 | -3.99 (inactive) | -0.358 (inactive) | 1.74 (inactive) | -0.676 (inactive) | 0.303 | 0.671 | 0.22 | 0.681 | 0.033 | -0.258 (inactive) | 0.195 | 28.3 (active) | 20.5 (active) | 1.96 (inactive) | 1.99 (inactive) | -0.0679 | -0.627 (inactive) | 0.522 (inactive) | -0.56 |
| C=CCOC(=O)[C@@H]1[C@H]2C(=O)O[C@H](c3ccccc3)[C@H](c3ccccc3)N2[C@H](c2ccc(OCCOC(=O)[C@H]3C[C@H]4C(=O)N[C@@H](CCCCNC(C)=O)C(=O)N4[C@H]3c3ccc(O)cc3)cc2)[C@@]12C(=O)Nc1ccc(I)cc12 | 0.728 | -0.317 (inactive) | 0.645 (inactive) | 0.549 (inactive) | 0.906 (inactive) | 0.0984 | 0.0073 | 1.32 | 1.29 | 2.07 | -0.725 (inactive) | 0.325 | 2.99 (inactive) | 1.92 (inactive) | 0.855 (inactive) | 1.23 (inactive) | 1.3 | 2.16 (inactive) | 1.27 (inactive) | 1.64 |
| C#CCCCON=C1C[C@@H](O)[C@@H](O)[C@@H]2[C@@H]3C(=O)N(Cc4ccc5c(c4)OCO5)C(=O)[C@@H]3CC[C@H]12 | 0.322 | 0.0582 (inactive) | 0.448 (inactive) | -0.657 (inactive) | 0.653 (inactive) | 1.26 | -0.261 | 0.572 | 0.267 | 1.42 | 0.324 (inactive) | -0.161 | – | – | – | – | -0.852 | -0.275 (inactive) | 0.911 (inactive) | -0.124 |
| CC(C)C[C@@H]1NC(=O)[C@H](CC(C)C)NC(=O)[C@@]23C(=O)N[C@@H](Cc4ccccc4)C2[C@H](C)[C@@]2(C)O[C@H]2C3/C=C/CC/C=C/CNC1=O (stereo partly specified) | -0.048 | -3.54 (inactive) | -1.16 (inactive) | 0.126 (inactive) | -0.792 (inactive) | 1.3 | -0.128 | 0.382 | 0.29 | 1.14 | -0.239 (inactive) | 0.0275 | 1.7 (inactive) | 0.627 (inactive) | 1.33 (inactive) | 0.575 (inactive) | -0.0044 | 0.123 (inactive) | 0.349 (inactive) | -1.62 |
| C=CCC(OC(C)=O)[C@@H]1[C@@H](N(Cc2ccc(-c3ccccc3)cc2)C(=O)c2ccc(-c3ccccc3)cc2)c2cc(OCCCO)ccc2N1C(=O)Cc1ccc(OC)cc1 (stereo partly specified) | 0.0459 | -0.178 (inactive) | 0.318 (inactive) | -0.0247 (inactive) | 0.522 (inactive) | 0.573 | -0.0774 | -0.096 | -0.37 | 0.346 | -0.685 (inactive) | 0.149 | 0.572 (inactive) | -0.402 (inactive) | -0.501 (inactive) | -0.184 (inactive) | -0.192 | -1.56 (inactive) | 1.2 (inactive) | 1.41 |
| CC1CC/C=C\[C@H]2OC34C=CCN(Cn5nnc6ccccc65)C(=O)[C@H]3N(C(C)CO)C(=O)[C@@H]4C2C(=O)O1 (stereo partly specified) | -0.501 | 0.349 (inactive) | -0.182 (inactive) | -1.03 (inactive) | -0.542 (inactive) | -0.465 | -0.0675 | -0.276 | -1 | -0.362 | 0.0838 (inactive) | -0.204 | 2.25 (inactive) | 0.974 (inactive) | 1.03 (inactive) | 0.477 (inactive) | 0.0801 | 0.963 (inactive) | 0.173 (inactive) | 1.79 |
| C=CC[C@]1(C(=O)N2CCCCC2)N=C(c2ccc(OCCCO)cc2)O[C@H]1c1ccccc1N=[N+]=[N-] | 0.824 | -3.21 (inactive) | -0.903 (inactive) | -0.174 (inactive) | -1.18 (inactive) | 1.87 | 0.0355 | 1.02 | 1.06 | 0.377 | 0.297 (inactive) | 0.707 | 35.8 (active) | 31.6 (active) | 4.43 (inactive) | 8.93 (active) | 0.0944 | -1.88 (inactive) | 0.898 (inactive) | -0.971 |
| COc1ccc(C(O)C2C=CC3C(=O)N(C)C(=O)C3N2N2CCCCC2)cc1OCc1ccccc1 (stereo unspecified) | 0.0847 | 0.135 (inactive) | -0.314 (inactive) | 0.433 (inactive) | -0.342 (inactive) | 0.701 | -0.0332 | 0.0884 | 0.836 | -0.282 | -1.54 (inactive) | 0.11 | 2.29 (inactive) | 1.53 (inactive) | 0.42 (inactive) | 1.27 (inactive) | -1.16 | 0.0637 (inactive) | -1.56 (inactive) | 1.31 |
